tim23-1 inh: tim23-1 yeast growth inhibition | S. cerevisiae tim23-1 growth, BacTiter-Glo luminescence, 24 h | inhibition, % at 20 µM | hit rate 1.3% among 330,000;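 active means growth inhibition of the mutant yeast at or above 50%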;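 further: temperature-sensitive mutant grown at 25 °C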
TIM10 inh: inhibits growth of TIM10 yeast strain; S. cerevisiae TIM10 strain growth, BacTiter-Glo luminescence, 24 h; inhibition, % at 10 µM; hit rate 1.4% among 330,000; AID 463195;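 active means inhibition of 40% or more at the single tested concentration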;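 further: wild-type TIM10 isogenic control strain grown at permissive 25 °C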
PfHsp90 set2: reduces growth (ATP signal) of yeast expressing P. falciparum Hsp90. S. cerevisiae expressing PfHsp90, BacTiter-Glo ATP, 48 h; yeast lacking PDR1 and PDR3 efflux regulators. inhibition, % at 9.4 µM. hit rate 0.32% among 310,000;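 active means every replicate shows inhibition above about 80%, whatever the replicate mean, limit read from the data; inconclusive means mean inhibition reaches the set limit but some replicate falls short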
NALP1 inh: inhibitors of NALP1 inflammasome in yeast; S. cerevisiae NALP1/ASC/caspase-1 growth, X-gal OD620, 72 h; inhibition, % at 10 µM; hit rate 0.61% among 280,000; AID 2071; in the data active means inhibition mostly above about 24%, no sharp cut-off; inactive means mostly below about 32%
tim10-1 inh: growth inhibitors of tim10-1 mutant yeast | S. cerevisiae tim10-1 ts strain growth, BacTiter-Glo, 24 h | inhibition, % at 20 µM | AID 463190 | hit rate 2.2% among 330,000;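 active means inhibition of at least 40%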;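 further: mutant grown at 25 °C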
NALP3 yeast inh: blocks the NALP3 inflammasome reconstituted in yeast; Yeast reconstituted NLRP3/ASC/caspase-1, beta-gal luminescence, 24 h; AID 2825; hit rate 0.39% among 330,000; inhibition, % at 10 µM;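 active means inhibition of 50% or more; inactive means inhibition below 50%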
tim10-1 conf: confirmation of tim10-1 mutant yeast growth inhibitors; shares compounds with tim10-1 inh; S. cerevisiae tim10-1 ts strain growth, BacTiter-Glo, 24 h; inhibition, % at 20 µM; hit rate 56% among 7,400; AID 463213;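 active means inhibition of yeast growth at or above a set limit in either of two repeat tests at 20 µM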;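 further: tim10-1 mutant grown at permissive 25 °C to find synthetic lethal compounds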
Each line names hits and unclear results; the compound was inactive in the other large screens (follow-up assays come after a bar, where shown). Most compounds without a hit are left out; they make up all but 4.2% or so of the library.

Cc1[nH]c2ccccc2c1C(O)CN1CCN(c2cccc(C(F)(F)F)c2)CC1 (centres undefined)	tim10-1 inh 54.6 | tim10-1 conf 48.3
COC(=O)/C=C/C(=O)Nc1cccc(C(F)(F)F)c1	tim10-1 inh 47 | tim10-1 conf 51
O=C(CNC(=O)c1ccc(Cl)cc1Cl)OCc1nnc(-c2ccccc2)o1	none (no result: PfHsp90 set2, NALP1 inh)
CCOC(=O)c1sc(NC(=O)C2CC2)nc1C	tim10-1 inh 47 | tim10-1 conf 32
C/C(=N\O)c1ccc2c3ccccc3n(C)c2c1	tim10-1 inh 44 (no result: PfHsp90 set2) | tim10-1 conf inactive
COc1ccc(N2CCN(C(=O)Cn3ncc4c([nH]c5ccccc54)c3=O)CC2)cc1	none
CCOC(=O)C1CCN(S(=O)(=O)c2cccc3nonc23)CC1	none
CC(C)[C@@]1(c2ccccc2)ON(c2ccccc2C(F)(F)F)C1=O	none (no result: PfHsp90 set2, NALP1 inh)
CCc1cc2c(NCc3ccccc3)nc(C)nc2s1	tim10-1 inh 48.5 | tim10-1 conf inactive
COc1ccc(Cl)cc1NCCC(O)c1ccc(F)cc1 (centres undefined)	none
CCN1CCN(C(=O)c2cc(-c3ccc(Cl)s3)nc3ccccc23)CC1	none
Cc1ccc2cccc(OCc3ccc(Br)cc3)c2n1	tim10-1 inh 44 | tim10-1 conf inactive
COc1cc(NC(=O)c2cc(-c3ccccc3Cl)on2)cc(OC)c1OC	tim10-1 inh 45 | tim10-1 conf inactive
COc1cccc2cc(C(=O)OCc3ccccc3)c(=O)oc12	tim10-1 inh 41.6 | tim10-1 conf inactive
CC(=O)Nc1cccc(C(=O)/C=C/c2ccc(F)cc2)c1	tim10-1 inh 41 | tim10-1 conf 31
O=C(Nc1ccncc1)Nc1cccc(Cl)c1Cl	none
CNc1nc(-c2ccccn2)nnc1-c1ccccc1	tim10-1 inh 44.6 | tim10-1 conf 32.1
CCOC(=O)C1(Cc2cccc(OC)c2)CCN(CC2CC=CCC2)CC1 (centres undefined)	none
CN(C)S(=O)(=O)c1ccc(SCC(=O)N2CC(=O)Nc3ccccc32)nc1	none (no result: NALP1 inh)
O=C1NC(=O)/C(=C\c2ccccc2Oc2ccc(F)c(F)c2)S1	tim10-1 inh 45 (no result: PfHsp90 set2) | tim10-1 conf 32
Cc1cc(/C=N/n2cnnc2)c(C)n1-c1ccc(OCc2ccccc2F)cc1	tim10-1 inh 45.8 | tim10-1 conf inactive
CCCN(CC(=O)Nc1ccccc1OC)C(=O)c1nc2nc(C)ccn2n1	none (no result: NALP1 inh)
O=C(N/C(=C/c1ccc(Br)cc1)C(=O)N1CCCC1)c1cccs1	tim10-1 inh 46.0 | tim10-1 conf inactive
CN1CCCN(C(c2ccccc2)c2ccc(Cl)cc2)CC1 (centres undefined)	tim10-1 inh 50 | tim10-1 conf 34
COc1ccc(-n2cnnc2SCC(=O)c2cc(C)n(Cc3cccs3)c2C)cc1	tim10-1 inh 44.2 | tim10-1 conf inactive
Cc1nonc1C(=O)N/N=C/c1ccc(O)cc1O	tim10-1 inh 45.7 | tim10-1 conf inactive
COc1ccccc1NC(=S)N1CCN(c2nc(-c3ccccc3)cs2)CC1	tim10-1 inh 47 (no result: PfHsp90 set2) | tim10-1 conf inactive
COc1ccc(NC(=O)c2cc([N+](=O)[O-])ccc2O)cc1	PfHsp90 set2 76.4, tim10-1 inh 52.1 | tim10-1 conf 50.8
COc1ccc(CN(Cc2ccccn2)S(=O)(=O)c2ccc(-n3cnnn3)cc2)cc1	tim10-1 inh 40.1 | tim10-1 conf inactive
CCOC(=O)C1CCN(C(=O)CNC(=O)c2nn(-c3ccc(OC)cc3)c(=O)c3ccccc23)CC1	none
CCOC(=O)c1c(-c2ccccc2)oc2cc(CN(C)C)c(O)c(CN(C)C)c12	none (no result: NALP1 inh)
COc1ccc(CN(Cc2ccccn2)S(=O)(=O)c2ccc(-n3cnnn3)c(OC)c2)cc1	none
CC(C)c1nnc(NC(=O)CCC(=O)NC2CCCCCC2)s1	none
CCOc1c(C=C(C#N)C#N)c2ccccc2n1CC	tim10-1 inh 42 | tim10-1 conf inactive
O=C1NC(=O)/C(=C/c2ccccc2OCc2ccccc2)S1	tim10-1 inh 46 | tim10-1 conf 37
Cc1ccc(-c2cc(-c3ccco3)c3c(N)c(C(=O)NN)oc3n2)cc1	none
COc1ccccc1NC(=O)Nc1cc(NC(=O)Nc2ccccc2OC)c(C)nc1C	none
CC(c1ccco1)N(C(=O)c1ccccc1NS(=O)(=O)c1cccc([N+](=O)[O-])c1)c1ccccn1 (centres undefined)	tim10-1 inh 41.7 | tim10-1 conf 33.8
Cn1c(=O)c2c(n3cnnc13)-c1ccccc1CC21CCCC1	none
CC1CCN(c2c([N+](=O)[O-])nn(-c3ccc4c(c3)OCCO4)[n+]2[O-])CC1	tim10-1 inh 44 (no result: PfHsp90 set2) | tim10-1 conf inactive
CC(C#N)N1CCN(S(=O)(=O)c2ccc3c(c2)CCC3)CC1 (centres undefined)	none (no result: NALP1 inh)
S=C(NCC1CCCO1)N1CCN(c2nc(-c3ccccc3)cs2)CC1 (centres undefined)	tim10-1 inh 53 | tim10-1 conf inactive
CC(C)(C)c1ccc(/C=C2\Oc3cc(O)ccc3C2=O)cc1	none
Cc1cc(C(=O)CSc2nnc(-c3cccs3)o2)c(C)n1-c1ccccc1	tim10-1 inh 48.3 | tim10-1 conf 34.2
O=C(CSc1nc2ccccc2[nH]1)N1c2ccccc2Sc2ccccc21	tim10-1 inh 46 | tim10-1 conf inactive
CCN(CC)c1ncnc2c1sc1nc(C)cc(C)c12	tim10-1 inh 42.5 (no result: PfHsp90 set2) | tim10-1 conf inactive
CCC(C(=O)c1ccc(O)cc1)c1ccccc1 (centres undefined)	tim10-1 inh 45.7 | tim10-1 conf inactive
O=C(Nc1ccccc1F)N1CCC(NC(=O)C23CC4CC(CC(C4)C2)C3)CC1	none
COC(=O)c1[nH]c2cc(OC)ccc2c1NC(=O)CCN1CCCCC1	none
COc1cccc(C(=O)COc2ccc(NC(=O)c3ccccc3)cc2)c1	none
CC1=C(/C=C/C(C)=C/C=C/C(C)=C/CO)C(C)(C)CCC1	tim10-1 inh 43.6 (no result: NALP1 inh) | tim10-1 conf inactive
CCN1CCN(C(=O)c2cc3cc4cc(OC)ccc4nc3s2)CC1	none
Cc1cc(OC(=O)c2cccc(Br)c2)c([N+](=O)[O-])c(=O)[nH]1	tim10-1 inh 45.8 | tim10-1 conf inactive
Cc1oc(C(C)(C)C)cc1C(=O)NC1CCN(Cc2ccccc2)CC1	none
Cc1cc2n(n1)C(c1ccco1)Nc1ccccc1-2 (centres undefined)	none (no result: PfHsp90 set2)
CCOC(=O)c1c2c(n(C)c1COC)C(=O)C(=O)c1ccc(Br)cc1-2	tim10-1 inh 47.7 (no result: PfHsp90 set2, NALP1 inh) | tim10-1 conf inactive
